Hits are enriched below; roughly 4.6% of the tested compounds scored in any of these assays.
D1 agonist: agonists of human D1 dopamine receptor | P21728 | HEK293 T-REx D1 cells, calcium flux, agonist mode | activation, % at 2 µM | actives 1% (n = 360,000) | AID 504660
Target sequence (P21728 whole entry, looked up): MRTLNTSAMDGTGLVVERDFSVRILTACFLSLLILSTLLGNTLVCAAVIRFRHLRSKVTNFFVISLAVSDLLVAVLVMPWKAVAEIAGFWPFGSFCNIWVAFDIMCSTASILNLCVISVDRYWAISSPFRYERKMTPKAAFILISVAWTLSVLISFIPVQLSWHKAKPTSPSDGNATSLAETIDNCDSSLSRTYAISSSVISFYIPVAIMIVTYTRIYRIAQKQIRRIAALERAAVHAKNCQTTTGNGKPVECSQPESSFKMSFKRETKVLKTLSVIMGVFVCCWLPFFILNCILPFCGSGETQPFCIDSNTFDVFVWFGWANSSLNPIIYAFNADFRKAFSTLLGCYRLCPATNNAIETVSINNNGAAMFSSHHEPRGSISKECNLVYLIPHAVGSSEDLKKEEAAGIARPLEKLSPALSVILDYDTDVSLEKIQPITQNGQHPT
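Agonism was scored from calcium flux recorded over 180 s (1 read/s) after pintool compound addition, following a 10-cycle baseline. Cells were inducible force-coupled HEK293 TREx D1, plated overnight at 30 C and loaded with no-wash calcium dye.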
TRHR ag: TRH receptor (human) agonism; P34981; TRHR cells, calcium flux fluo-8, FDSS agonist mode; activation, % at 2 µM; actives 0.18% (n = 360,000); AID 493084
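Steps: seed TRHR cells overnight; add fluo-8 no-wash Ca dye, RT 30 min–1.5 h; record 10 s baseline; pin-transfer compounds; monitor fluorescence 1 cycle/s for the agonist window. Calcium increases flag candidate agonists.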
D1 antag: blocks dopamine activation of the human D1 receptor; HEK293 TREx D1 cells, calcium flux, dopamine EC80; stronger effect = lower value; activity change, negative = inhibition, % at 10 µM; actives 3.2% (n = 360,000); in the data active = activity change below about -30%
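Allosteric or orthosteric antagonism assessed as attenuation of the calcium response to EC80 dopamine, added 180 s after compound, in induced HEK293 Trex D1 cells loaded with no-wash calcium dye.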
TRHR enhancer: TRH receptor (human) allosteric enhancement; actives 0.66% (n = 360,000); P34981; enhancement, % at 2 µM; TRHR cells, fluo-8 calcium fluorescence, EC20 TRH enhancement; in the data active = enhancement above about 30%
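Enhancer read-out: after compound pinning and an initial kinetic agonist-mode read, an EC20 of TRH (10 nM final) was injected and fluo-8 calcium signal (Ex 480/Em 530) followed at 1 s/cycle for 100 cycles in TRHR-expressing cells.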
D1 PAM: human D1 dopamine receptor positive modulation; HEK293 TREx D1 cells, calcium flux, dopamine EC20 potentiation; actives 0.036% (n = 360,000); P21728; potentiation, % at 10 µM; in the data active = potentiation above about 30%
Large screens that a line does not name were inactive; ! = not active in a repeat. Rule as the data show it, unless noted: active = activation above about 30%; inactive = the rest.

Cc1ccc(N2CC(C(=O)N3CCc4ccccc43)CC2=O)cc1 (stereo unspecified)	none
Cc1ccc(C(C)(O)CS(=O)(=O)Cc2ccccc2Cl)cc1 (stereo unspecified)	none
O=C(NCc1ccc(Cl)cc1)c1ccc(-c2ccccc2C(F)(F)F)o1	D1 agonist 33.0, D1 antag -39.0
COc1ccc(-c2nc(CSCC(=O)N3CCN(c4ccc(OC)cc4)CC3)c(C)o2)cc1	D1 antag -37
Cc1ccc(S(=O)(=O)NCc2ccc(C(=O)NC3CC3)cc2)cc1	none
Cc1ccc(-n2nnc3c(=O)n(CC(=O)NCc4ccccc4)cnc32)cc1	none
Cc1ccc2c(c1)Sc1ccccc1CC2=O	D1 antag -48
CCN(CC)c1ccc(C2=NNC(=O)CC2C)cc1[N+](=O)[O-] (stereo unspecified)	D1 antag -44
COc1ccc(-c2noc(COc3ccc(Br)cc3C)n2)cc1OC	D1 agonist 33
CCN(CC(=O)Nc1c(F)cccc1F)C(=O)Cc1c(C)nc2ccccc2c1C	D1 antag -49
COc1ccc(S(=O)(=O)N(CC(=O)O)c2ccc(C)cc2)cc1	D1 antag -50
CCN(Cc1ccccc1)Cc1c(O)ccc2c(=O)c(-c3ccccc3Cl)c(C(F)(F)F)oc12	none
COc1ccc(C)cc1Nc1n[n+](-c2ccccc2)c(-c2c(OC)ccc3ccccc23)s1	D1 agonist 46.4, D1 antag -91.2
COc1ccccc1C(CNC(=O)CNC(=O)c1ccc(C)c(C)c1)N1CCCC1 (stereo unspecified)	none (no result: D1 PAM)
CCC1Sc2ccc(S(=O)(=O)Nc3ccc(OC)cc3)cc2NC1=O (stereo unspecified)	D1 agonist 30.4, D1 antag -36.3
CCOC(=O)N1CCN(S(=O)(=O)c2ccc(C(=O)N(CCCN(C)C)c3nc4ccc(OC)cc4s3)cc2)CC1	none
Cc1ccc(C(=O)C2CCN(CC(=O)N3CCN(c4ccc(F)cc4)CC3)CC2)cc1	D1 antag -31
CCc1ccccc1NC(=O)c1nn(-c2ccc(C)cc2)c(=O)c2c1c1ccccc1n2C	D1 antag -33.3
CC1CC(C)CN(CCC(=O)Nc2ccc(Br)cc2)C1 (stereo unspecified)	none
CCOc1ccc(CN2CCC(Cc3ccccc3)CC2)cc1	D1 antag -31.0
CC(C)S(=O)(=O)c1oc(-c2cccs2)nc1S(=O)(=O)c1ccc(F)cc1	none
O=C(Nc1ccccc1Cl)C1CCCN1C(=O)OCc1ccccc1 (stereo unspecified)	none
Cc1cccc(N(CC(=O)N/N=C/c2cc([N+](=O)[O-])ccc2Cl)S(C)(=O)=O)c1C	D1 antag -45.4
C=CCNCCCCOc1cccc(Br)c1	D1 agonist 32
COC(=O)COc1ccc(C2C(C(=O)OC)=C(C)NC3=C2C(=O)c2ccccc23)cc1OC (stereo unspecified)	none
O=C(CCC(=O)Nc1ccccc1Cl)NNC(=S)Nc1ccccc1C(F)(F)F	none
Cc1cccc(N2CCN(C(=O)NC3CCCCC3)CC2)c1C	D1 agonist 32.5, D1 antag -41.3
CCCCOC(=O)c1cc(Cl)c(O)c(OC)c1	TRHR enhancer 40
OCCN1CCN(c2nc(NCc3ccco3)c3ccccc3n2)CC1	none
CCOc1ccc(OCC)c(NC(=O)Cn2ncc3c4ccccc4n(Cc4ccccc4)c3c2=O)c1	none
S=C(NC1CCCCC1)N1CCN(c2ncccn2)CC1	none
O=C(CCC(=O)c1ccc(F)cc1)Nc1cc(Cl)cc(Cl)c1	D1 antag -41
O=C(Nc1nc2c(s1)CN(Cc1ccccc1)CC2)c1cccc(S(=O)(=O)N2CCc3ccccc32)c1	D1 agonist 73.1, TRHR ag 45.8
Cc1ccnc(NC(=O)CCC(=O)N(CC(=O)NC2CCCCC2)c2cccc(C)c2C)c1	D1 antag -42
Cc1ccccc1OCC(=O)Nc1c(C)ccc2nsnc12	none
COc1ccccc1C(=O)Nc1c(C(=O)N(CCN(C)C)Cc2ccco2)oc2ccccc12	D1 agonist 46.3!, D1 antag -38.1!
CCCCN(CC)CCNC(=O)C1CCCN(c2ncnc3onc(C)c23)C1 (stereo unspecified)	D1 antag -30.2
CC(C)CCNC(=O)C(=O)Nc1cc2c3c(c1)CCC(=O)N3CCC2	none
Cc1ccc(C)c(OCCCNCc2ccccc2)c1	none
CCc1ccc(CNC(=O)c2ccc(OC)c(OC3CCN(C(C)C)CC3)c2)nc1	D1 antag -80.0
CC1CCCCN1C(=O)CSc1c2c(nc3cc(Cl)ccc13)CCCC2 (stereo unspecified)	none
Cc1cc2c(s1)c1cnn(Cc3ccccc3Cl)c(=O)c1n2C	none
COc1ccc(CCNC(=O)c2cnn(-c3ccc(F)cc3)c2C2CCN(C(=O)OC(C)(C)C)CC2)cc1OC	none
CCc1ccc(-c2ccc3nnc(SCC(=O)Nc4cccc(C(C)=O)c4)n3n2)cc1	none (no result: D1 antag)
Cc1noc(-c2ccc(C(F)(F)F)cc2)c1NC(=O)Nc1ccc(Cl)cc1	D1 antag -42
CC1CCc2onc(C(=O)N3CCN(c4cccc(C(F)(F)F)c4)CC3)c2C1 (stereo unspecified)	none
Cc1ccccc1Nc1nc(N)nc(COC(=O)CCS(=O)(=O)c2ccccc2)n1	none
COc1cc2c(C(=O)NCCCN3CCN(c4cccc(Cl)c4)CC3)cn(C)c(=O)c2cc1OC	none
CCC1CN(C(=O)NCc2ccc(F)cc2)c2ccccc2O1 (stereo unspecified)	D1 antag -56!
CS(=O)(=O)N1CCN=C1SCc1ccccc1	TRHR enhancer 31.5
CCOc1ccc2c(c1)ncn2Cc1ccccc1	none
COc1cccc(CNn2c(-c3cccc(C)c3)nc3ccccc3c2=O)c1	TRHR enhancer 37.5
COc1ccc(NC(=O)CN(C)C(=O)COc2ccccc2Cc2ccccc2)cc1	none
COc1ccc(C(=O)Nc2nnc(SCC(=O)Nc3ccc(NC(C)=O)cc3)s2)c(OC)c1	none
COc1ccccc1C(CNC(=O)CNC(=O)c1ccc(Cl)c(Cl)c1)N1CCCC1 (stereo unspecified)	D1 antag -38 (no result: D1 PAM)
CCc1cc(Br)ccc1N1C(=O)C2CC=CCC2C1=O (stereo unspecified)	D1 antag -41
CCN(c1cccc(C)c1)S(=O)(=O)c1cc2c(cc1C)n(C)c(=O)c(=O)n2C	none
O=C(COc1ccc([N+](=O)[O-])cc1)NC(=O)NC1CCS(=O)(=O)C1 (stereo unspecified)	D1 antag -45
O=C(Cc1ccc(Cl)cc1)Nc1ccc(S(=O)(=O)N2CCOCC2)cc1	D1 agonist 34.0
O=C(CCn1c(=O)c2cccn2c2ccc(F)cc21)NCc1cccc(F)c1	none
Cc1cccc(NC(=S)N(CCN2CCOCC2)Cc2cc3cc4c(cc3[nH]c2=O)OCCO4)c1	TRHR enhancer 33.9
COc1cccc(-c2c(C(=O)N/N=C/c3ccoc3)nnn2-c2nonc2N)c1	D1 agonist 77
COc1ccc(Cl)cc1N(C)C(=O)Cn1cnc2sc(C)c(S(=O)(=O)N3CCN(c4ncccn4)CC3)c2c1=O	none
